These results are taken from PubChem BioAssay (NCATS).

Test [1] concerns the target Lysosomal acid glucosylceramidase (Homo sapiens) (UniProt P04062). Briefly: Glucocerebrosidase-p2 (AID 348; in the data active = potency below about 10 µM; also: potency is read from the fitted curve at half-maximal effect). To be noted: purified GBA, blue fluorogenic substrate, 40 min. The method, boiled down:
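Normal human glucocerebrosidase (0.2 nM) with blue fluorogenic substrate (80 uM final) in citrate/phosphate pH 5.9 with 10mM sodium taurocholate, 0.01% tween-20; 40 min RT, NaOH/glycine stop; fluorescence Ex 365/Em 440; AC50 from a titration from 0.6 nM upwards.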

The nature of test [2]: AP1 Signaling Pathway (AID 357).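 Also: ME-180 reporter cells stimulated with EGF at its EC50 level; % is scaled to controls: 0 for no effect and ±100 for the full control effect.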 The settings on record: ME-180 AP-1-bla reporter, EGF-induced, beta-lactamase ratio, 5 h; at 7.69 µM (top of the series) unless noted. The method, boiled down:
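Cells are seeded overnight, exposed to compound titrations and an EC50 level of EGF for 5 hours at 37 °C, then loaded with CCF4 dye for 2.5 hours. Beta-lactamase activity under the AP-1 element is read as a blue/green ratio.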

Test [3] deals with Cytochrome P450 1A2 (Homo sapiens) (UniProt P05177). Briefly: p450-cyp1a2 (AID 410; calls by dose curve; also: potency is read from the fitted curve at half-maximal effect;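 as to activity change, negative = inhibition: -100% = full effect of reference inhibitor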). To be noted: recombinant CYP1A2, luciferin-ME demethylation, luminescence; series mostly up to 57 µM. In short, it runs like this:
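Luminescent demethylation readout: Luciferin-ME (100uM, equal to Km) turned over by 20nM CYP1A2 for 60 min at room temperature after NADPH regeneration addition, following 10 min compound preincubation. Normalization used 57 uM furafylline as full inhibition.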

A short description of test [4]: Stat Signaling Pathway (AID 446).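 Also: ME-180 cervical cancer cells given 40 pM IL-6 alongside compound; SIE-controlled beta-lactamase reporter measured as 460/530 nm FRET emission ratio; % is scaled to controls: 0 for no effect and ±100 for the full control effect.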 The settings on record: ME-180 (cervical carcinoma) SIE beta-lactamase reporter, IL-6 stimulated, 5 h; at 7.69 µM (top of the series) unless noted. The method, boiled down:
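Emission at 460 and 530 nm (excitation 405 nm) reports SIE-controlled beta-lactamase in ME-180 cells. Cells received compound with 40 pM IL-6 for 5 hrs at 37 C; data scaled between 300 pM IL-6 and 125 nM JAK-inhibitor controls.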

Test [5] concerns the target Glucocorticoid receptor (Homo sapiens) (UniProt P04150). The test can be described thus: GR-GFP Redistribution (AID 450;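 active = compounds whose dose series gives a full or clear partial fitted curve of increased nuclear translocation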; also: potency is read from the fitted curve at half-maximal effect). The settings on record: U2OS GR-GFP nuclear translocation, laser cytometry, 2 h.
For test [6] the target is unchanged. The test can be described thus: GR-EFC Redistribution (AID 451; calls by dose curve; also: potency is read from the fitted curve at half-maximal effect). The settings on record: CHO-K1 GR-EFC translocation, beta-gal luminescence, 2 h. In short, it runs like this:
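CHO-K1 cells stably expressing nuclear-localized β-gal enzyme acceptor and GR fused C-terminally to the enzyme donor fragment; ligand-driven nuclear translocation restores β-gal by complementation. Compounds titrated up to 46 uM final, 2 h at 37 °C; luminescence read.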

Test [7] addresses Mitogen-activated protein kinase 10 (Mus musculus) (UniProt Q61831). The test can be described thus: JNK3 AlphaScreen Assay (AID 530).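 Also: kinase came from lysate of stimulated human HepG2 cells; signal reports phosphorylation of biotinylated GST-cJun 1-79 at Ser73 with 10 µM ATP; % is scaled to controls: 0 for no effect and ±100 for the full control effect.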 To be noted: JNK3 lysate, c-Jun phosphorylation; series mostly up to 57.1 µM. In short, it runs like this:
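Phosphorylation of biotinylated GST-cJun(1-79) at Ser73 is measured by AlphaScreen proximity luminescence. Enzyme is JNK3 in HepG2 lysates activated with interleukin-1beta and tumor necrosis factor alpha; ATP is 10 uM final.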
For orientation: Bead proximity is the source of the signal in Alpha formats.

Test [8] concerns the target 3',5'-cyclic-AMP phosphodiesterase 4B (Homo sapiens) (UniProt Q07343). The test can be described thus: qHTS Assay for Inhibitors of PDE-IV (AID 607; active = well fitted activation curve with a large enough effect in the main read-out, with a control signal flat, not every such curve was filed as active; also: % of control where 0% means no effect). The settings on record: HEK293 ACTOne CNG channel cells, membrane potential fluorescence; series mostly up to 22.9 µM. In short, it runs like this: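 The readout is membrane depolarisation from a cAMP-sensing CNG channel, detected with a potential dye at ex 535/em 590. Cells were HEK293-derived (endogenous PDE-IV) at 1000 cells/well, titrated up to 22.9 uM final.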
A general note: qHTS replaces the single test concentration by a dilution series.

The target in test [9] is Cytochrome P450 3A4 (Homo sapiens) (UniProt P08684). The test can be described thus: qHTS Assay for Activators of Cytochrome P450 3A4 (AID 885; active = well fitted curve in the direction sought with a large enough effect; an effect the other way counts as inactive or inconclusive; also: nearly all actives have a fitted effect of over 65% in size). To be noted: recombinant CYP3A4, Luciferin-PPXE luminescence, 60 min; series mostly up to 57.1 µM. The method, boiled down:
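Activators are scored by enhanced luminescence from CYP3A4 conversion of luciferin-PPXE (25uM, equal to KM) to luciferin, after 60 min at RT with an NADPH-regenerating system.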

The nature of test [10]: Confirmation and Secondary Assay for Modulators of Hemoglobin Beta Chain Splicing at IVS2 654 locus (AID 910; active = well fitted curve in the direction sought with a large enough effect; an effect the other way counts as inactive or inconclusive;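 also: per-well total GFP intensity by laser scanning cytometry after 2-day treatment; % of control where 0% means no effect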). The settings on record: HeLa EGFP-654 splicing reporter, GFP fluorescence, 48 h; series mostly up to 38.3 µM. In short, it runs like this: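 HeLa cells stably carrying EGFP interrupted by mutant beta-globin IVS2-654 intron (CMV-driven) were treated with compound for 2 days at 37C; corrected splicing was scored as total peak GFP intensity per well (488 nm excitation, 500-520 nm emission).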

Test [11] in a line: Confirmation and Secondary Assay for Modulators of Hemoglobin Beta Chain Splicing at IVS2 705 locus (AID 930; active = well fitted curve in the direction sought with a large enough effect; an effect the other way counts as inactive or inconclusive;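 also: HeLa cells stably expressing the EGFP-705 splicing reporter; GFP fluorescence per well restored by corrected splicing of the IVS2-705 intron in EGFP; % of control where 0% means no effect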). The settings on record: HeLa EGFP-705 splicing reporter, GFP fluorescence, 48 h; series mostly up to 38.3 µM. The method, boiled down: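 First, HeLa EGFP-705 cells are seeded at 500/well in Optimem with 2% FCS and left overnight. Next, compound or DMSO is added for 2 days. Finally wells are laser-scanned and total peak GFP intensity scored.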

For test [12], the target named is Ubiquitin carboxyl-terminal hydrolase 1 (Homo sapiens) (UniProt O94782). The test can be described thus: Inhibitors of USP1/UAF1: Pilot qHTS (AID 504865; active = well fitted curve in the direction sought with a large enough effect; an effect the other way counts as inactive or inconclusive;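 also: rhodamine fluorescence freed from ubiquitin-rhodamine substrate followed over time; top concentration of the series differs between compounds; % is scaled to controls: 0 for no effect and ±100 for the full control effect; nearly all actives have a fitted effect of over 35% in size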). The settings on record: purified USP1/UAF1, Ub-rhodamine cleavage fluorescence; series mostly up to 54.9 µM. The method, boiled down: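 USP1/UAF1 complex at 1 nM preincubated 15 min at room temperature with compound, then Ub-Rho substrate added at 150 nM final. Fluorescence (480/540 nm) read kinetically in 50 mM HEPES pH 7.8, 0.5 mM EDTA, 1 mM TCEP, 0.1 mg/ml BSA, 0.01% Tween-20.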

The nature of test [13]: Primary qHTS for small molecule stabilizers of the endoplasmic reticulum resident proteome: Secreted ER Calcium Modulated Protein (SERCaMP) assay (AID 1508630; active = well fitted curve in the direction sought with a large enough effect; an effect the other way counts as inactive or inconclusive; also: % is scaled to controls: 0 for no effect and ±100 for the full control effect). The settings on record: SH-SY5Y GLuc-SERCaMP (Gaussia luciferase released on ER calcium loss) secretion, thapsigargin, luminescence; series mostly up to 38.4 µM. The method, boiled down:
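The SH-SY5Y reporter protocol was run at 3 concentrations up to 38.3 uM (primary) or 11 concentrations (follow-up): 16 h compound, 100 nM thapsigargin for 4 h, then extracellular luciferase luminescence.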

A short description of test [14]: NFAT Signaling Pathway (AID 444). The settings on record: Jurkat NFAT-bla M1, carbachol, beta-lactamase ratio, 5 h; at 7.69 µM (top of the series) unless noted. The method, boiled down: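 Jurkat cells carrying an NFAT-driven β-lactamase reporter and co-transfected muscarinic M1 receptor were treated with compound plus carbachol (1 uM final, an EC50 level) for 5 h at 37 °C. CCF4 loading followed for 1 h at RT; 460/530 nm ratio gave %activity.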

Test [15] concerns the target Cytochrome P450 2C9 (Homo sapiens) (UniProt P11712). Briefly: qHTS Assay for Inhibitors and Substrates of Cytochrome P450 2C9 (AID 883; active = well fitted curve in the direction sought with a large enough effect; an effect the other way counts as inactive or inconclusive; also: potency is read from the fitted curve at half-maximal effect; nearly all actives have a fitted effect of over 60% in size). The settings on record: recombinant CYP2C9, luciferin-H luminescence, 60 min; series mostly up to 57.1 µM. In short, it runs like this: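 A luminogenic readout tracked human CYP2C9 (10nM) converting deoxyluciferin (100uM, at KM) in 25mM KPO4 during 60 min at 37C with regenerated NADPH. Values normalized to 57uM sulphaphenazole as complete inhibition.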

Test [16] has as its target Cytochrome P450 3A4 (Homo sapiens) (UniProt P08684). Briefly: qHTS Assay for Inhibitors and Substrates of Cytochrome P450 3A4 (AID 884; active = well fitted curve in the direction sought with a large enough effect; an effect the other way counts as inactive or inconclusive; also: potency is read from the fitted curve at half-maximal effect; nearly all actives have a fitted effect of over 50% in size). To be noted: recombinant CYP3A4, Luciferin-PPXE luminescence; series mostly up to 57.1 µM. The method, boiled down: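 Luminescent readout of luciferin produced by CYP3A4 (20 nM) dealkylation of Luciferin-PPXE, 25 uM (its KM). NADPH-driven reaction ran 60 min at RT after 10 min compound preincubation; data scaled to 57 uM ketoconazole as 100% inhibition.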

Values without a mark were called inactive. Inconclusive results are not listed. Calls of active or inactive are those of the source. Unless noted, calls follow the shape of the dose curve; as a rule, active = well fitted curve in either direction with a large enough effect (not every such curve was filed as active); inconclusive = small, poorly fitted or top-dose-only effect, or another doubt; inactive = flat fitted curve, though single readings scatter.

Cytochrome P450 1A2 (Homo sapiens), sequence (P05177 whole entry, looked up): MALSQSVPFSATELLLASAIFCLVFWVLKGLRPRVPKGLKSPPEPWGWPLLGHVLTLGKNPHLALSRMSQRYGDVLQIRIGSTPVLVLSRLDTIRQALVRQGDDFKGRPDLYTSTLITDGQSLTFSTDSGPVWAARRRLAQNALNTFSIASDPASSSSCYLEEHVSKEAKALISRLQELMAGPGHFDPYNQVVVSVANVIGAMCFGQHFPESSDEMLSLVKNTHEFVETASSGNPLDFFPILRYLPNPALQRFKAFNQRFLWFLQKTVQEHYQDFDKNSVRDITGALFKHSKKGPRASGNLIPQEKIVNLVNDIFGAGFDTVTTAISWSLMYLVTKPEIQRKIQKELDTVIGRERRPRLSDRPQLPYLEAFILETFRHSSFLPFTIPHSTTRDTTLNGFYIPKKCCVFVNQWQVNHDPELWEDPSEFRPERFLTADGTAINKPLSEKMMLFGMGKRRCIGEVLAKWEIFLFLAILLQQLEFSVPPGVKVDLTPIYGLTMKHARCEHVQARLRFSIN
Lysosomal acid glucosylceramidase (Homo sapiens), sequence (P04062 whole entry, looked up): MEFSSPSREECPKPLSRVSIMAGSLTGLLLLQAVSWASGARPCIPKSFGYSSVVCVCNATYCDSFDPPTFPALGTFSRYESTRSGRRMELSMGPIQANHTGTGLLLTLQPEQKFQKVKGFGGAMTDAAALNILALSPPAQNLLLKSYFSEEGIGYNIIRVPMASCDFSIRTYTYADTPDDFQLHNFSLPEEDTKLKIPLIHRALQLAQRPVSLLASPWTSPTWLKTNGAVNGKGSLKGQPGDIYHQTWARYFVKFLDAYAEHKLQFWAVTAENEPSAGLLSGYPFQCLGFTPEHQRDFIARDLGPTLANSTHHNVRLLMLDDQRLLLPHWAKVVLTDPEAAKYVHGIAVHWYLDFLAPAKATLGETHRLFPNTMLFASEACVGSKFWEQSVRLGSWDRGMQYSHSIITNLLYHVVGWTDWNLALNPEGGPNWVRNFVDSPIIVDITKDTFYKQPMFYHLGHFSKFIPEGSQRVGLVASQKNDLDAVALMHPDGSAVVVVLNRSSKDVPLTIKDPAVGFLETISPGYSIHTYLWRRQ
Glucocorticoid receptor (Homo sapiens), sequence (P04150 whole entry, looked up): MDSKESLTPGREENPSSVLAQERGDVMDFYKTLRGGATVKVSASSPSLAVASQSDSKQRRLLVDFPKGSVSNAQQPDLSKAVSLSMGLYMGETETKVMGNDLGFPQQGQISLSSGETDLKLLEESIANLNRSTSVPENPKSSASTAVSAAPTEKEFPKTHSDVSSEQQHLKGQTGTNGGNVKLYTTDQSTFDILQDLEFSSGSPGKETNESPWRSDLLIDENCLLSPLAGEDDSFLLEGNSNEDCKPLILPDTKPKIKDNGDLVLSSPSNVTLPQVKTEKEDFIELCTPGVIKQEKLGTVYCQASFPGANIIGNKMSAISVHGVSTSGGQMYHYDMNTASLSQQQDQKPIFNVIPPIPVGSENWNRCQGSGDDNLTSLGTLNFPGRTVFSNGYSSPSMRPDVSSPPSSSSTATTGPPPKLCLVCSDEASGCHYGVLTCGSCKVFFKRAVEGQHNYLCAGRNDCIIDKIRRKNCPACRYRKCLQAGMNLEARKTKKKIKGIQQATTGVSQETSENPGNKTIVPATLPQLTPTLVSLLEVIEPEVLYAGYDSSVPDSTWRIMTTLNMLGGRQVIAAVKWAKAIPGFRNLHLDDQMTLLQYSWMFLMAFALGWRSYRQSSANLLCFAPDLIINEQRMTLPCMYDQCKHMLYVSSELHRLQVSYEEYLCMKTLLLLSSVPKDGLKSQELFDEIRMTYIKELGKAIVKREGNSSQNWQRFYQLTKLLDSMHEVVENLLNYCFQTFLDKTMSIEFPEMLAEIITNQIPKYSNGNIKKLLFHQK
Cytochrome P450 3A4 (Homo sapiens), sequence (P08684 whole entry, looked up): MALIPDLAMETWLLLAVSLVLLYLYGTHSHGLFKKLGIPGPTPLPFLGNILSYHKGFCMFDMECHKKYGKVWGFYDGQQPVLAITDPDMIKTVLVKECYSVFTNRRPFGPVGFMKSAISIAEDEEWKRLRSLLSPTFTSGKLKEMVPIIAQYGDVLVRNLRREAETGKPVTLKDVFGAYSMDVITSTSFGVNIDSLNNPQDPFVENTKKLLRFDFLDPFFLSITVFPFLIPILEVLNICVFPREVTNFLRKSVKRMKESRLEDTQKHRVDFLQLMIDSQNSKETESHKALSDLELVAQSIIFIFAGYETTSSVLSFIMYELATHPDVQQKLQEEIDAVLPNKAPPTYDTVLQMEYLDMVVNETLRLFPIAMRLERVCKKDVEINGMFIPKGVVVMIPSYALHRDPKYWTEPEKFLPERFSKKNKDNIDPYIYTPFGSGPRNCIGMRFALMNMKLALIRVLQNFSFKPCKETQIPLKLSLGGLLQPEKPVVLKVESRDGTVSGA
3',5'-cyclic-AMP phosphodiesterase 4B (Homo sapiens), sequence (Q07343 whole entry, looked up): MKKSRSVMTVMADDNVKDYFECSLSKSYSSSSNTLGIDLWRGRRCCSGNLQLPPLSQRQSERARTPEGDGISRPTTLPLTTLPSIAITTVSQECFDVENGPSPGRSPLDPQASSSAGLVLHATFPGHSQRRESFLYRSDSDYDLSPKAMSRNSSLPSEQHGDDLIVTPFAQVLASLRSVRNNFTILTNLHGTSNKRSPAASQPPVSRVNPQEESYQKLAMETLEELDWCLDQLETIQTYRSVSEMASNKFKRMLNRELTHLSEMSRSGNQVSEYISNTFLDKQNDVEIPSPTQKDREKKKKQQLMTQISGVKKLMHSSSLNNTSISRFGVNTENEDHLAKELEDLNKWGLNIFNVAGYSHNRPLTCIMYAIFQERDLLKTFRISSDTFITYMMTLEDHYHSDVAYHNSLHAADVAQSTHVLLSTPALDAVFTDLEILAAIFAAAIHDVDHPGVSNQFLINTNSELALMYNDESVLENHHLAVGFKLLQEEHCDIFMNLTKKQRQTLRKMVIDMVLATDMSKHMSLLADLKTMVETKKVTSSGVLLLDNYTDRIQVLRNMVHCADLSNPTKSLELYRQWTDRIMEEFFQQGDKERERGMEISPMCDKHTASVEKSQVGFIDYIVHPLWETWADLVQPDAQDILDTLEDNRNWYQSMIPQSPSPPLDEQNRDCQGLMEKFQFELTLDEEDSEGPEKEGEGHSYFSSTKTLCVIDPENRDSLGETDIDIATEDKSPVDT
Ubiquitin carboxyl-terminal hydrolase 1 (Homo sapiens), sequence (O94782 whole entry, looked up): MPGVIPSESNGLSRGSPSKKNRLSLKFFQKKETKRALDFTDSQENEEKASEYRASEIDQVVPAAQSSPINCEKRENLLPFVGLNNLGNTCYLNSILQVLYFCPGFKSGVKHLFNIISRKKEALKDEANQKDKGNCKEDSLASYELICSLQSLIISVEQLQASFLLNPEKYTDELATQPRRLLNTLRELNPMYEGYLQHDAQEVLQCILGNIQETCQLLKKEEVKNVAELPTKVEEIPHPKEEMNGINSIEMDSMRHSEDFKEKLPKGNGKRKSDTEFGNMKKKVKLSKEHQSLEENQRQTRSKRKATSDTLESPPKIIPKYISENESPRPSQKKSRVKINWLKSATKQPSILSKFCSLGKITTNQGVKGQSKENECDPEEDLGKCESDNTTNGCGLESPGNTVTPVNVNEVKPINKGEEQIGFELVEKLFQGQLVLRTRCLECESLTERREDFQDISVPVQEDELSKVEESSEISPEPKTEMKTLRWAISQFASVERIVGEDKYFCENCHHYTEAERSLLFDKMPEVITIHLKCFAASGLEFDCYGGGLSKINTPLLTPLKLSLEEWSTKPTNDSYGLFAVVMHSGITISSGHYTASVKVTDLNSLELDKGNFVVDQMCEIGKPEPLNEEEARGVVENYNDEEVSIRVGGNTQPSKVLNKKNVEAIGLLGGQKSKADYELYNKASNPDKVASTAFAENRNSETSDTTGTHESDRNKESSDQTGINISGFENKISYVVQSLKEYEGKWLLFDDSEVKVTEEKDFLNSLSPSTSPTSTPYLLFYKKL
Cytochrome P450 2C9 (Homo sapiens), sequence (P11712 whole entry, looked up): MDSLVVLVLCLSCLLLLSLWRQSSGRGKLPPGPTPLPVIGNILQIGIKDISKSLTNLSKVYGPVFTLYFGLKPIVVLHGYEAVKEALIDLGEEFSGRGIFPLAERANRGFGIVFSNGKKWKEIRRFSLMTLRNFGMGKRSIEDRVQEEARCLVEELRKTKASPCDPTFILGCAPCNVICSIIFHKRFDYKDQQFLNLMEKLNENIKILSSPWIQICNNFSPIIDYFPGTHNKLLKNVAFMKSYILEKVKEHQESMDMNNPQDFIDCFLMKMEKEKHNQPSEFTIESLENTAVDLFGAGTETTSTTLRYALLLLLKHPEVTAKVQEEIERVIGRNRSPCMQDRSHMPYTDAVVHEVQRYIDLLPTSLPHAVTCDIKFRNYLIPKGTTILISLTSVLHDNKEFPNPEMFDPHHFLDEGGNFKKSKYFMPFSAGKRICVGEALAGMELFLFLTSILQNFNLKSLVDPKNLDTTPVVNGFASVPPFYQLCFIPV

As to `Clc1ccccc1-c1cc(NCc2cccnc2)ncn1`, the Potency in [1] was more than 11.4 µM; in [3], 3.16 µM (active); in test [5] it was more than 46 µM; in [6], more than 46 µM. The activity change, negative = inhibition in test [2] was -5.3%. Besides, the activity, negative = inhibition in test [4] was 6.36%. Also, the Potency result in [7], in test [8], in [9], in test [10] and in [12] was “inactive” throughout. Besides, the compound was called inactive in [11] and in test [13].
With `N#Cc1cccc(-c2nc3cnc(N4CCNCC4)nc3n(C3CC3)c2=O)c1`, the Potency in test [1] is more than 11.4 µM; in [3], 5.01 µM (active); in test [5] it was more than 9.22 µM; in [6], more than 46 µM; in test [15], 631 nM (active). Also, the activity change, negative = inhibition was 13.2% in [2] and 26.2% in test [14]. In addition, the Potency entry in test [7], in [8] and in test [9] was “inactive” in each case. Moreover, the result in test [13] was inactive.
Regarding `O=C(Nc1ccccc1)N1CCCC2(CCN(C(=O)c3cnccn3)CC2)C1`, the values for the Potency in test [1] and in test [6] were more than 11.4 µM and more than 46 µM, respectively. In addition, the results for the activity change, negative = inhibition in [2] and in [14] were 4.4% and 15.7%, respectively. Also, the Potency entry in test [3], in test [7], in test [8] and in test [9] was “inactive” in each case. Moreover, the activity, negative = inhibition in test [4] is 2.67%. Further, the result in test [13] was inactive.
Regarding `O=c1c(-c2ccc(F)c(F)c2)nc2cncnc2n1-c1ccccc1`, the Potency in [1] was more than 11.4 µM; in [3], 12.6 µM (active); in test [5] it was more than 9.22 µM; in test [6], more than 46 µM. The activity change, negative = inhibition in test [2] was -19.9%; in [14], 3.06%. The Potency result in [7] and in test [9] was “inactive” in each case. Also, the outcome in [13] was inactive.
Regarding `CCNc1ncc2nc(-c3ccc(OC)cc3)c(=O)n(-c3ccc(OC)cc3)c2n1`, the Potency in [1] is more than 11.4 µM; in [5] it was more than 9.22 µM; in test [6], more than 46 µM. The activity change, negative = inhibition is -16% in test [2] and -5.13% in [14]. The Potency entry in test [3], in test [7] and in test [9] was “inactive” in each case. The result in test [13] was inactive.
On to `O=C(Nc1cccc(F)c1)N1CC[C@@]2(CCCN(C(=O)c3cnccn3)C2)C1`, for which the Potency in test [1] was more than 11.4 µM; in [6], more than 46 µM. The activity change, negative = inhibition is 4.63% in test [2] and 12.9% in test [14]. Also, the Potency entry in test [3], in [7], in test [8] and in test [9] was “inactive” in each case. Moreover, the activity, negative = inhibition in test [4] was 2.65%. Also, the result in test [13] was inactive.
Consider `CS(=O)(=O)N1CCC[C@@]2(CCN(c3ncccn3)C2)C1`, for which the Potency in test [1] is more than 11.4 µM. Further, the activity change, negative = inhibition was -9.3% in test [2] and 16.2% in [14]. Besides, the Potency result in [3], in [7] and in test [8] was “inactive” each time. In [4], the activity, negative = inhibition is -19.8%. Further, in test [13], the result was inactive.
For `COc1ccc(Oc2ncc3nc(-c4cccs4)c(=O)n(-c4ccccc4)c3n2)cc1`, the Potency was more than 11.4 µM in [1]; 3.16 µM (active) in test [3]; more than 9.22 µM in test [5]; more than 46 µM in test [6]; 2.51 µM (active) in test [16]. Moreover, the activity change, negative = inhibition is 21.1% in test [2] and 8.33% in test [14]. Also, the Potency entry in test [7], in [8] and in test [9] was “inactive” in each case. For the same compound, in test [13], the result was inactive.
